Reference: PubChem BioAssay (Tox21)
Inconclusive results are not listed. Calls of active or inactive are those of the source. Unless noted, calls come from the whole dose curve.

Legend:
[1] = biological target: Gonadotropin-releasing hormone receptor (Homo sapiens) (UniProt P30968); assay: Human gonadotropin-releasing hormone receptor (GnRHR) small molecule agonists, calcium flux assay in GnRHR-HEK293 cells (AID 1920063); note: nearly all actives have a fitted effect of over 35% in size
Outline: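 HEK293 cells stably expressing human GnRHR were dye-loaded for 1 h at 37 C. Compound was added in agonist mode and fluorescence (Ex/Em 480/540) recorded kinetically for 3 min. Fifteen concentrations, triplicates.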

[2] = biological target: KiSS-1 receptor (Homo sapiens) (UniProt Q969F8); assay: Human kisspeptin (KISS1R) small molecule agonists, calcium flux assay in KISS1R-HEK293 cells (AID 1920064; active = well fitted activation curve with a large enough effect in the repeat runs)
Chain of KiSS-1 receptor (Homo sapiens) (Q969F8 whole entry, looked up): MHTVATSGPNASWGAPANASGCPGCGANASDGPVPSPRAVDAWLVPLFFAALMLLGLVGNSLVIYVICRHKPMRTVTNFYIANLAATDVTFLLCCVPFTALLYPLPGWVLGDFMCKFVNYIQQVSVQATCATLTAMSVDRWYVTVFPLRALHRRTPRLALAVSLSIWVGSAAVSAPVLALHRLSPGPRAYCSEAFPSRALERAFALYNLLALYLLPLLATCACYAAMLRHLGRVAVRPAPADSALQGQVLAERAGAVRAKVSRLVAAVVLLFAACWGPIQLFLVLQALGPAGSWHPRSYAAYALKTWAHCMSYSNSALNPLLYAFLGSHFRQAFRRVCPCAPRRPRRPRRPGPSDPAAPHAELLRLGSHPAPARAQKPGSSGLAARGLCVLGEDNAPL
Outline: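 HEK293 cells stably expressing human KISS1R were loaded with calcium dye for 1 h at 37 C, then given compound; fluorescence (Ex/Em 480/540) was read kinetically for 3 min. Fifteen concentrations, triplicate.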

[3] = G protein-coupled receptor (GPCR) small molecule agonists, calcium flux assay: HEK293 wild type cell line counter screen (AID 1920065)
Outline: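 Wild-type HEK293 cells plated 18 h, loaded with calcium dye 1 h at 37 C, then compounds added in agonist mode (ATP as positive control). Kinetic fluorescence Ex/Em 480/540 recorded 3 min at 1 sec intervals; 15 concentrations, triplicate.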

[4] = p53 small molecule agonists, cell-based qHTS assay with human liver microsomes (AID 1963577);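 note: p53 response element beta-lactamase reporter cells with liver microsomes plus NADPH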
Outline: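 Steps: plate p53RE-bla cells, incubate 5 h at 37 C; add compound in DMSO; add microsomes (0.5 mg/mL final) and NADPH (0.5 mg/mL final); incubate 16 h at 37 C; add LiveBLAzer, 2 h RT; read fluorescence.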

[5] = p53 small molecule agonists, cell-based qHTS assay with rat liver microsomes (AID 1963578)
Outline: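 Metabolic activation is supplied by rat liver microsomes with NADPH (each 0.5 mg/mL final). p53RE-bla cells incubate with compound 16 h at 37 C; reporter activity is measured by LiveBLAzer fluorescence.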

[6] = p53 small molecule agonists, cell-based qHTS assay with rat liver microsomes: qHTS cell viability counter screen (AID 1963580); note: nearly all actives have a fitted effect of over 45% in size
Outline: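 p53RE-bla HCT-116 cells (4,000/well) rested 5 h at 37 C, then given Tox21 compounds in DMSO with rat liver microsomes (0.5 mg/mL final) plus NADPH (0.5 mg/mL final) for 16 h at 37 C. Viability read by CellTiter-Glo luminescence after 30 min at room temperature.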

[7] = p53 small molecule agonists, cell-based qHTS assay: qHTS cell viability counter screen (AID 1963581); note: nearly all actives have a fitted effect of over 45% in size
Outline: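 p53RE-bla HCT-116 cells, compounds added 5 h after plating and incubated 16 h at 37 C. Cytotoxicity measured in the same wells as intracellular ATP by CellTiter-Glo luminescence after 30 min at room temperature.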

[8] = p53 small molecule agonists, cell-based qHTS assay (AID 1963582; active = well fitted activation curve with a large enough effect in the signal ratio in the repeat runs, not every such curve was filed as active; the % refers to the signal ratio)
Outline: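 p53RE-bla reporter cells, compounds added in DMSO after 5 h plating, incubated 16 h at 37 C. Beta-lactamase read via 2 h room-temperature LiveBLAzer B/G FRET substrate, fluorescence intensity.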

[9] = biological target: 5-hydroxytryptamine receptor 2A (Homo sapiens) (UniProt P28223); assay: 5-hydroxytryptamine receptor 2A (HTR2A) small molecule antagonists, cell-based qHTS assay (AID 1963586); note: nearly all actives have a fitted effect of over 45% in size
Chain of 5-hydroxytryptamine receptor 2A (Homo sapiens) (P28223 whole entry, looked up): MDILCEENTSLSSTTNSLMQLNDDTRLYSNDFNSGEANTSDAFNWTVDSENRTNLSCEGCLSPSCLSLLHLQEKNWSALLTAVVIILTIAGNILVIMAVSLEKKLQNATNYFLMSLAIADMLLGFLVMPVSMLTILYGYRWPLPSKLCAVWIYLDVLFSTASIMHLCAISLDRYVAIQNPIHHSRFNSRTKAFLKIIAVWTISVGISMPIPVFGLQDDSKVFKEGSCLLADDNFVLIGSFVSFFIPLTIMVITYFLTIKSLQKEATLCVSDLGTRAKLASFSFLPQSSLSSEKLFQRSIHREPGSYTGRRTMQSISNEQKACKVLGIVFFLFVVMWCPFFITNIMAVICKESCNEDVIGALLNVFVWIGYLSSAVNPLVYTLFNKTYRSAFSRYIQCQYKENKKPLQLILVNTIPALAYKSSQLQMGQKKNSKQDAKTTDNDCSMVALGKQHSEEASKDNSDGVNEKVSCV
Outline: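 Antagonist-mode intracellular calcium assay: DOI (4 nM) added after 5 min compound pre-incubation at room temperature to dye-loaded HTR2A-CHO cells. Fluorescence followed for 3 min, sampled every second.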

[10] = biological target: Muscarinic acetylcholine receptor M1 (Homo sapiens) (UniProt P11229); assay: Cholinergic receptor muscarinic 1 (CHRM1) small molecule antagonists, cell-based qHTS assay (AID 1963588); note: nearly all actives have a fitted effect of over 40% in size
Chain of Muscarinic acetylcholine receptor M1 (Homo sapiens) (P11229 whole entry, looked up): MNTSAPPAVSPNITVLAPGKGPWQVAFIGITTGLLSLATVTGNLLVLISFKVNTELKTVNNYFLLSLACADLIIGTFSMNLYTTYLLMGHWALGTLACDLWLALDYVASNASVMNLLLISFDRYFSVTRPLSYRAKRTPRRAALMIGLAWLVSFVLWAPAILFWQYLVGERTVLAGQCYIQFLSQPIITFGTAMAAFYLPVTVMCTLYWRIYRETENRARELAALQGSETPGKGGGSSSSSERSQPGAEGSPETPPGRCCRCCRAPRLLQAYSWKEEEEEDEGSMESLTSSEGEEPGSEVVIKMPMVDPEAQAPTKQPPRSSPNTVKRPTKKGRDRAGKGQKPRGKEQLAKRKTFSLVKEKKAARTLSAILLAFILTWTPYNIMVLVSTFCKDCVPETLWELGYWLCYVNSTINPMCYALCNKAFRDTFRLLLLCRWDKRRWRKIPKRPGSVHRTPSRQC
Outline: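 CHRM1-CHO calcium-flux assay, antagonist mode. Cells were seeded 18 h, dye-loaded 1 h at 37 C and given compound for 5 min at RT, then acetylcholine was added at 50nM. FDSS fluorescence was read 3 min; 15 concentrations, three runs.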

[11] = biological target: Muscarinic acetylcholine receptor M1 (Homo sapiens) (UniProt P11229); assay: Cholinergic receptor muscarinic 1 (CHRM1) small molecule agonists, cell-based qHTS assay (AID 1963589); note: nearly all actives have a fitted effect of over 35% in size
Outline: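 CHO cells stably expressing human CHRM1 were loaded with calcium dye for 1 h at 37 C, then compound was added in agonist mode. Intracellular calcium fluorescence was followed kinetically at 1 s intervals. Fifteen concentrations were tested in three independent runs.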

[12] = cAMP Responsive Elements (CRE) small molecule agonists, cell-based qHTS assay (AID 1963590)
Outline: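 CRE-bla HEK 293T cells, 2,000/well in DMEM with 10% dialyzed FBS and 25 mM HEPES, pre-incubated 18 h at 37 C, then exposed to compound 3 h at 37 C. Beta-lactamase reporter read with LiveBLAzer B/G FRET substrate after 2 h at room temperature.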

[13] = cAMP Responsive Elements (CRE) small molecule antagonists, cell-based qHTS assay (AID 1963591; active = well fitted inhibition curve with a large enough effect in the signal ratio in the repeat runs, not every such curve was filed as active; the % refers to the signal ratio)
Outline: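 CRE-bla HEK293T cells plated 18 h, then given compound plus NKH477 at 0.25 uM final for 3 h at 37C. Beta-lactamase reporter read with LiveBLAzer B/G FRET substrate after 2 h at room temperature.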

[14] = biological target: Beta-2 adrenergic receptor (Homo sapiens) (UniProt P07550); assay: Adrenergic beta2 receptor (ADRB2) small molecule antagonists, cell-based qHTS assay (AID 1963592); note: series mostly up to about 92 µM; nearly all actives have a fitted effect of over 50% in size
Chain of Beta-2 adrenergic receptor (Homo sapiens) (P07550 whole entry, looked up): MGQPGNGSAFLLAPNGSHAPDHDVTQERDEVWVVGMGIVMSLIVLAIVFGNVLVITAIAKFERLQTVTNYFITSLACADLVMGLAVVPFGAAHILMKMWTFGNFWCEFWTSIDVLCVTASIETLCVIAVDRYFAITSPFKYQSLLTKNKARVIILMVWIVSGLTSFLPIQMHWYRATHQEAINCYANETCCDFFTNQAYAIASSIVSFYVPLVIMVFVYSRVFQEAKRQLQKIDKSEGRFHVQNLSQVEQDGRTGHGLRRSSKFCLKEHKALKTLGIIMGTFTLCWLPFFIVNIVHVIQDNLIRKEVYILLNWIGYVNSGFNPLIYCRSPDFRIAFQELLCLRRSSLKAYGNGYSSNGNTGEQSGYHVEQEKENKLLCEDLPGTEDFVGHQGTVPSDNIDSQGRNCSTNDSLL
Outline: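 Cells (CHO, stable ADRB2 overexpression) incubated 18-20hr at 37C; compounds added from DMSO; agonist mix (1nM isoproterenol, 100uM IBMX, 25uM Ro-20-1724) added; 0.5hr RT; d2-cAMP and anti-cAMP-cryptate added; 1hr RT; 665/615 nm read.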

[15] = biological target: D(2) dopamine receptor (Homo sapiens) (UniProt P14416); assay: Dopamine D2 receptor (DRD2) small molecule agonists, cell-based qHTS assay (AID 1963594); note: nearly all actives have a fitted effect of over 35% in size
Chain of D(2) dopamine receptor (Homo sapiens) (P14416 whole entry, looked up): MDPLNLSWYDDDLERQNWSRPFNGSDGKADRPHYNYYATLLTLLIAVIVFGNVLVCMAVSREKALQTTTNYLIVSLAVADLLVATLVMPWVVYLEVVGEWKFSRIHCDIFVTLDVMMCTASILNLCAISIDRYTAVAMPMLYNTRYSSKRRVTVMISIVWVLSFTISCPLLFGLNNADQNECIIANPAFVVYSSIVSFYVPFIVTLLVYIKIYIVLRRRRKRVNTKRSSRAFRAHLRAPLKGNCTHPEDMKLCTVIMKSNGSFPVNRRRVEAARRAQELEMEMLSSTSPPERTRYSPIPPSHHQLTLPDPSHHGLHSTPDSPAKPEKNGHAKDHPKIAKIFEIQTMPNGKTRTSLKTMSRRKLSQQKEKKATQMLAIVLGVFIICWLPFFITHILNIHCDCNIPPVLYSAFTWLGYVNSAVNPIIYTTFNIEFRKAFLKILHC
Outline: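 HEK293 cells stably expressing DRD2 were cultured 24 h at 37 C, then given Ro20-1724 (0.1 mM final) and compounds for 10 min at room temperature. NKH477 (200nM) was then added for 30 min. cAMP was read by HTRF.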

[16] = biological target: D(2) dopamine receptor (Homo sapiens) (UniProt P14416); assay: Dopamine D2 receptor (DRD2) small molecule antagonists, cell-based qHTS assay (AID 1963595; active = well fitted inhibition curve with a large enough effect in the signal ratio in the repeat runs, with a control signal flat; the % refers to the signal ratio)
Outline: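 HEK293 cells stably expressing DRD2, preincubated with 0.1 mM Ro20-1724 and compounds 10 min, were stimulated with 200 nM NKH477 plus 12 nM quinpirole for 30 min at room temperature; cAMP measured by HTRF (665/620 nm).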

[17] = p53 small molecule agonists, cell-based qHTS assay with human liver microsomes: qHTS cell viability counter screen (AID 1963579); note: nearly all actives have a fitted effect of over 45% in size
Outline: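 After the 460/530 nm beta-lactamase read, CellTiter-Glo was added to the same wells and luminescence measured after 30 min at room temperature, giving viability of p53RE-bla cells treated 16 h with compounds plus microsomes and NADPH.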

[18] = biological target: 5-hydroxytryptamine receptor 2A (Homo sapiens) (UniProt P28223); assay: 5-hydroxytryptamine receptor 2A (HTR2A) small molecule agonists, cell-based qHTS assay (AID 1963587); note: nearly all actives have a fitted effect of over 30% in size
Outline: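 HTR2A-CHO cells, plated 18 h at 37 C/5% CO2, dye-loaded 1 h at 37 C; compounds in DMSO added by pin tool (agonist mode). Intracellular calcium flux read as kinetic fluorescence on FDSS over 2 min at 1 s intervals.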

[19] = biological target: Beta-2 adrenergic receptor (Homo sapiens) (UniProt P07550); assay: Adrenergic beta2 receptor (ADRB2) small molecule agonists, cell-based qHTS assay (AID 1963593);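 note: CHO cells stably overexpressing human ADRB2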
Outline: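 CHO cells stably over-expressing ADRB2 were plated overnight at 37C, then dosed with compounds plus a stimulation mix containing 100uM IBMX and 25uM Ro-20-1724 for 0.5hr at room temperature. cAMP was measured by HTRF competition, 1hr.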

Measured: Potency

Chain of Gonadotropin-releasing hormone receptor (Homo sapiens) (P30968 whole entry, looked up): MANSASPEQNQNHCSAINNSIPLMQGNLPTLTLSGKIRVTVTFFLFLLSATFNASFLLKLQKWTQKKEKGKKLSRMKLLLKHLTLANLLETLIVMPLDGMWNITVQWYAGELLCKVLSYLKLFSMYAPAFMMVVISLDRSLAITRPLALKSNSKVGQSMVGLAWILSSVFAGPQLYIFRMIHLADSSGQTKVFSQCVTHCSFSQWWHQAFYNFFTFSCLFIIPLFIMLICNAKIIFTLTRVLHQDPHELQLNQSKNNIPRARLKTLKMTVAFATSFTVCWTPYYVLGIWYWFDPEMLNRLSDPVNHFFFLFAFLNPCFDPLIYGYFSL

C[Si](Cl)(c1ccccc1)c1ccccc1
not listed: [17] | [18] | [19]
inactive: all other assays above

O=C(O)c1cc(C(=O)O)cc(C(=O)O)c1
not listed: [8] | [14] | [15]
inactive: all other assays above

CCC(C)c1cc(C(C)(C)C)c(O)c(C(C)(C)C)c1 (centres undefined)
not listed: [11] | [18] | [19]
inactive: all other assays above

O=C(O)Cc1ccc(Cl)cc1Cl
not listed: [17]
inactive: all other assays above

Brc1cc2ccccc2c2ccccc12
not listed: [8] | [13] | [14] | [18] | [19]
inactive: all other assays above

CC(C)c1cccc(C(C)C)c1NC(=O)NS(=O)(=O)c1cc(C(C)(C)O)co1
not listed: [12] | [17]
inactive: all other assays above

CCOC(=O)c1ccccc1C(=C1C=C(Br)C(=O)C(Br)=C1)c1cc(Br)c(O)c(Br)c1
not listed: [7] | [8] | [9] | [10] | [12] | [13] | [19]
inactive: all other assays above
